aSyn 5UTR act = Activators via SNCA 5'UTR binding, MLPCN; hit rate 7.1% among 300,000; alpha-synuclein 5'UTR reporter, activators screen; activity score, % (tested at 7.5 µM), hits read low; in the data active = activity score below about -60%
Large screens that a line does not name were inactive. These entries were drawn from the full list.

COc1cccc(CN=C2Nc3ccccc3CS2)c1	aSyn 5UTR act -142.0
Cc1cc(N2CCOCC2)ccc1/C=C1/SC(=O)NC1=O	aSyn 5UTR act -67
Cc1ccc(OCc2ccc(C(=O)N3CCCC3)o2)cc1C	aSyn 5UTR act -82
COc1ccc(/C(N)=N/OC(=O)CCC2CCCC2)cc1	aSyn 5UTR act -71
CCCCOc1ccc(NC(=O)c2cnc(C)cn2)cc1	aSyn 5UTR act -113
CC(C)C(=O)Nc1ccc(NC(=O)c2ccccc2Cl)nc1	aSyn 5UTR act -115
CCCCSc1nnc(-c2ccc(OC)cc2)n1C	aSyn 5UTR act -132.6
O=C1NC(=O)/C(=C\c2ccc(O)cc2O)S1	aSyn 5UTR act -77
CN1C(c2ccc(F)cc2)=CS/C1=C(/C#N)c1nnc(N2CCOCC2)n1-c1ccccc1	aSyn 5UTR act -73.7
COc1ccc2sc(NC(=O)CC(C)C)nc2c1	aSyn 5UTR act -120.3
O=C(NCC(c1cccs1)N1CCOCC1)c1ccc(Br)o1 (stereo not given)	aSyn 5UTR act -71
NNc1nc2ccc(F)cc2s1	aSyn 5UTR act -254
COC(=O)c1sc(-c2ccc(C(C)(C)C)cc2)cc1NC(=O)c1ccccc1C(=O)O	aSyn 5UTR act -67.3
O=C(CSCc1ccccc1)Nc1ccc(F)c(F)c1	aSyn 5UTR act -136.1
CCC(C)[C@H](NC(=O)N1CC(=O)Nc2ccccc21)C(=O)Nc1ccccc1C (stereo not given in full)	aSyn 5UTR act -95
Cc1ccc(Nc2nc(-c3c(C)nc4ncccn34)cs2)cc1	none
Cc1nc(-c2ccccc2)sc1C(=O)NN	aSyn 5UTR act -102.2
S=C1c2ccccc2CN1c1ccccc1	aSyn 5UTR act -64
Cc1ccc(C2=NN3C(=O)c4ccccc4C3C2)cc1 (stereo not given)	aSyn 5UTR act -170
N#Cc1cn(-c2ccccc2)nc1-c1ccccc1	aSyn 5UTR act -78
Cc1ccc(/C(N)=N/OC(=O)c2ccc(F)cc2)cc1	aSyn 5UTR act -194.1
CCOc1ccc(-c2nnc(-c3cccs3)o2)cc1OCC	aSyn 5UTR act -86
Cc1ccc(Nc2ccc([N+](=O)[O-])cn2)cc1Cl	aSyn 5UTR act -93
OC1CCN(Cc2ccc(OCc3ccccc3)cc2)CC1	aSyn 5UTR act -69.7
Cn1c(SCc2ccccc2[N+](=O)[O-])nnc1-c1cccnc1	aSyn 5UTR act -68
Cc1c(C(=O)Oc2cccc3ccccc23)cnn1-c1ccccc1	aSyn 5UTR act -65
CCc1nnc(NC(=O)C=C(C)C)s1	aSyn 5UTR act -140.2
O=C(c1ccc(Br)cc1)c1coc2ccc(O)cc12	aSyn 5UTR act -92.0
Cc1ccccc1Nc1c(-c2ccc(N3CCOCC3)cc2)nc2cnccn12	aSyn 5UTR act -66.9
CCc1c(C)sc(NC(=O)c2cccs2)c1C#N	aSyn 5UTR act -158
Cc1ccc(C(=O)Oc2ccc(/C=C3\C(=N)N4N=C(N5CCOCC5)SC4=NC3=O)cc2)cc1	aSyn 5UTR act -62
CC1CCc2c(sc(NC(=S)NC(=O)c3ccccc3)c2C#N)C1 (stereo not given)	aSyn 5UTR act -74.3
CCOc1cc(CNc2ccc(N3CCCC3)cc2)cc(Cl)c1OC	aSyn 5UTR act -67
CCOC(=O)c1c(C)[nH]c(C(=O)Nc2ccc(NC(C)=O)cc2)c1C	none
CCOc1ccc(/C=N/NC(=O)Nc2ccccc2)cc1	aSyn 5UTR act -119.6
O=C(/C=C/c1ccccc1)c1ccc2c(c1)OCCCCO2	aSyn 5UTR act -197.6
CC(C)S(=O)(=O)c1csc(C(=O)Nc2ccc(F)cc2)c1N	aSyn 5UTR act -100
Cc1occc1C(=O)N/N=C/c1ccc(Br)s1	aSyn 5UTR act -149
CN(C)CCCNc1cc(-c2ccccc2)nc2cc(-c3cccc(F)c3)nn12	aSyn 5UTR act -62
O=C(Nc1ccc(Cl)cc1Cl)c1ccc2ncsc2c1	aSyn 5UTR act -177
O=C(Nc1cccc(O)c1)c1cc(-c2ccc3c(c2)OCO3)on1	none
O=C(CSc1ncnc2ccccc12)c1cccs1	aSyn 5UTR act -137
Cc1ccccc1-c1nnc(-c2cccs2)o1	aSyn 5UTR act -116
Cc1ccc(C2CCN(C(=S)NC(C)(C)C)C2)cc1 (stereo not given)	aSyn 5UTR act -93
O=[N+]([O-])c1ccc(/C=N/N/C(=N/c2ccccn2)c2ccccn2)cc1	aSyn 5UTR act -125
CCCN1C(=O)c2cccc3c(N4CCCCC4)ccc(c23)C1=O	aSyn 5UTR act -83
N/C(=N\OC(=O)c1ccc2ccccc2c1)c1ccccc1Cl	aSyn 5UTR act -140
COc1ccc(C(=O)N2CCn3c2nc2ccccc23)cc1	aSyn 5UTR act -108.4
CCOc1ccc(C(=O)N2CCn3c2nc2ccccc23)cc1	aSyn 5UTR act -69.2
O=C(NNC(=O)c1ccccc1O)c1ccc(Br)cc1	aSyn 5UTR act -116
Cn1nccc1C(=O)N/N=C/c1ccccc1[N+](=O)[O-]	aSyn 5UTR act -89
Cc1c(CCC(=O)O)c(=O)oc2cc3oc4c(c3cc12)CCCC4	none
CCc1cc(C(=O)O)c(NC(=O)/C=C/c2ccc(OC)cc2)s1	aSyn 5UTR act -119
Cc1ccc(NC(=O)Nc2ccc3c(c2)OCO3)c(OC(F)F)c1	aSyn 5UTR act -106
CCNc1ccc(Br)cc(C(=O)/C=C/c2ccccc2Cl)c1=O	aSyn 5UTR act -68
CN(C)c1ccc(NC(=O)c2ccc(COc3cccc(Cl)c3)o2)cc1	aSyn 5UTR act -112
CCN1C(=O)/C(=C/C=C2\C=CN(CC)c3ccccc32)SC1=S	aSyn 5UTR act -80
COc1ccc(OCc2cnc(Cl)s2)cc1	aSyn 5UTR act -82
O=C(C1CCCN1S(=O)(=O)c1cccc2nsnc12)N1CCN(c2ccccc2)CC1 (stereo not given)	aSyn 5UTR act -62.8
CNc1oc(-c2ccc(Cl)cc2)nc1C#N	aSyn 5UTR act -172.7
O=C(Nc1ncc(Cc2ccc(SC(F)F)cc2)s1)c1ccc(OC(F)F)cc1	aSyn 5UTR act -128.6
Nc1c(C(=O)N/N=C/c2cccnc2)cnn1-c1ccccc1	aSyn 5UTR act -67.4
COc1cccc(C2=NN(S(C)(=O)=O)C(c3cccs3)C2)c1 (stereo not given)	aSyn 5UTR act -107
CN(C)Cc1c(-c2ccc(Cl)cc2)nc2ccccn12	aSyn 5UTR act -151
CC(=O)Nc1ccc(/C=C2\CCc3ccccc3C2=O)cc1	aSyn 5UTR act -118.3
N#CCCCCn1ccc(NC(=O)c2ccc(Cl)cc2O)n1	aSyn 5UTR act -81
Cc1ccc2ccc3ccc(C)nc3c2n1	none
C=CCNc1nc(Cl)nc(Nc2ccccc2)n1	aSyn 5UTR act -72
Oc1ccc(-c2nc3ccccc3s2)cc1	aSyn 5UTR act -68
COc1c(C(=O)NNC(=O)c2ccccc2)csc1Br	aSyn 5UTR act -82
COc1ccc(-n2nc3cc(C)c(N)c(Br)c3n2)cc1	aSyn 5UTR act -89
Cc1cc(C(=O)Nc2sc3c(c2C#N)CCC(C)C3)cs1 (stereo not given)	aSyn 5UTR act -103.1
N#C/C(C(N)=O)=C1/CCc2ccccc2N1	aSyn 5UTR act -63
CC(=O)c1ccc(-c2nc3ccccc3n2C)o1	aSyn 5UTR act -142.5
O=C(CCNS(=O)(=O)c1cccs1)N1CCCCCC1	aSyn 5UTR act -102
COc1cccc(/C=N/Nc2nc3ccccc3[nH]2)c1OC	aSyn 5UTR act -106
Cc1ccc(C(=O)Nc2cccc(C(=O)O)c2)cc1	none
COc1cccc(OC)c1C(=O)NNC(=O)c1cccc(COc2ccc3c(c2)CCC3)c1	aSyn 5UTR act -91

Source: PubChem
